Source: PubChem
Shown are actives, neighbours in structure and some others; about 1.6% of the full set was active somewhere.
KCNQ2 pot = potentiators of rat KCNQ2 potassium channel | Potassium voltage-gated channel subfamily KQT member 2 (Rattus norvegicus), O88943 | CHO-K1 KCNQ2, FluxOR thallium flux fluorescence; active compounds read high | B-score at 10 µM | 0.54% of 310,000 active;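 active = fluorescence ratio B-score at least 3 SD of library B-scores, with initial fluorescence B-score within 3 of them, cut at about 5.3 in these data; same plate scores as AID 2156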;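 also: B-score of peak minus minimum over baseline fluorescence ratio after K+ and Tl+ stimulus; positive B-score means potentiation of KCNQ2 with more thallium influx and brighter signal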
KCNQ2 inh = rat KCNQ2 potassium channel inhibitors, primary screen, cell-based, CHO-K1, FluxOR thallium flux, B-score. 1.1% of 310,000 active. Potassium voltage-gated channel subfamily KQT member 2 (Rattus norvegicus), O88943. B-score at 10 µM. 20 min; active compounds read low;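 active = fluorescence ratio B-score at most minus 3 library SDs, with starting brightness B-score within 2 library SDs, cut at about -5.5 in these data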
KCNQ2 inh conf = rat KCNQ2 potassium channel inhibitors, confirmation, cell-based, thallium flux. 57% of 1,000 active. shares compounds with KCNQ2 inh. AID 493025, 2011. KCNQ2-expressing cells, inhibition; active compounds read low. activity change, negative = inhibition, % at 10 µM
KCNQ1 spec = human KCNQ1 channel inhibition, counter-screen for KCNQ2 inhibitor project, cell-based, FluxOR thallium flux; shares compounds with KCNQ2 inh; KCNQ1-expressing cells, FluxOR thallium flux fluorescence; active compounds read low; activity change, negative = inhibition, % at 10 µM; 15% of 1,000 active; AID 493026, 2011;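 active = activity change at least 3 SD of negative controls below their mean in both duplicate wells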;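 also: CHO cells stably transfected with KCNQ1 and depolarized by potassium stimulus; peak minus minimum fluorescence over baseline after thallium addition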
CHO parental ctr = thallium flux change in parental CHO cells, counter-screen for KCNQ2 inhibitor project. shares compounds with KCNQ2 inh. active compounds read low. activity change, % at 10 µM. 14% of 1,000 active
KCNQ2 patch conf = rat KCNQ2 channel inhibitors, confirmation, cell-based, automated patch clamp, single concentration; shares compounds with KCNQ2 inh; 49% of 550 active; calls only at 10 µM; KCNQ2-expressing cells, automated patch clamp current
A number is an active result; 0 = inactive; - = not tested or not shown; + = active, no number. Unless noted, no rule for the calls is given here.

SMILES	KCNQ2 pot	KCNQ2 inh	KCNQ2 inh conf	KCNQ1 spec	CHO parental ctr	others
O=C(N/N=C/c1ccccn1)c1ccc(N/N=C/c2ccccn2)cc1	-	0	-	-	-
O=C1NC(CCc2ccccc2)C(=O)N1Cc1ccc(Br)cc1 (configuration not stated)	0	0	-	-	-
Clc1cccc(Cl)c1CO/N=C/c1c(-c2ccccc2)nc2n1CCS2	0	-8.46	0	0	0
Cc1cccc2cc(C(c3nnnn3C3CCCC3)N3CCOCC3)c(=O)[nH]c12 (configuration not stated)	0	-7.8	-24%	0	0	KCNQ2 patch conf=+
Cc1ccc(-n2nc3c(c2NC(=O)/C=C\c2ccc4c(c2)OCO4)CSC3)c(C)c1	-	0	-	-	-
CN(Cc1nccs1)C(=O)c1ccc(OC2CCN(CCc3ccccc3)CC2)cc1	-	0	-	-	-
Cc1ccc(NC(=O)CSc2nc3[nH]ncc3c(=O)[nH]2)cc1	0	0	-	-	-
Cc1cc(C(=O)Nc2ccccc2Cl)c2ccccc2n1	0	-6.9	-31%	0	0	KCNQ2 patch conf=+
Cc1cc(C)n(-c2nc3ccccc3c(=O)n2OCc2ccc(Cl)cc2)n1	0	-7.63	0	0	0
Fc1ccc(CSc2nnc(-c3ccncc3)o2)cc1	0	0	-	-	-
Cc1ccc2c(C)c(C(=O)N3CCN(c4cnccn4)CC3)oc2c1C	-	0	-	-	-
O=C(Nc1ccccc1)C1CC2CCC1C2 (configuration not stated)	0	0	-	-	-
COc1ccc(OC)c(NC(=O)COC(=O)c2c3c(nc4ccccc24)CCCC3)c1	-	0	-	-	-
CC(C)Oc1cccc(C(=O)Nc2ccccc2N2CCOCC2)c1	-	0	-	-	-
COc1ccc(/C=N/NC(=S)SC)cc1OC	0	0	-	-	-
CCOc1ccc(NC2=NC(C)(C)N=C(N)N2)cc1	0	0	-	-	-
CCc1cc2c(nc1CC)CCN(CC/C(C)=N/O[C@@H](C)c1cc(-c3c(C)cc(C)cc3C)no1)C2	0	-10.2	0	0	0
COCCNC(=O)[C@@]1(C)C=C[C@@H](Cc2ccccc2)N1C(=O)c1ccccc1	0	0	-	-	-
COc1cccc(OC)c1OCc1cc(C2C3CCCC=C3C(C#N)=C(N)C2(C#N)C#N)c(C)cc1C (configuration not stated)	0	-11	0	0	0
CCc1nc2ccc(F)cc2c(C(=O)NC2CCCCC2C)c1C (configuration not stated)	0	-7.08	-26.0%	0	0	KCNQ2 patch conf=+
CCCCCNc1nc(NCCCO)c(C#N)c2c1CN(C)CC2	0	0	-	-	-
O=C(NCc1ccccn1)C(=O)NCC(c1ccco1)N1CCOCC1 (configuration not stated)	-	0	-	-	-
COc1ccc(N2CCc3c(C)nc(SC)nc32)cc1	-	0	-	-	-
COCCNC(=O)c1onc(CSc2ccc(Cl)cc2)c1C(=O)O	-	0	-	-	-
O=C(CCc1c[nH]c2ccccc12)NCC1COc2ccccc2O1 (configuration not stated)	-	0	-	-	-
SMILES	KCNQ2 pot	KCNQ2 inh	KCNQ2 inh conf	KCNQ1 spec	CHO parental ctr	others
CN(c1ccccc1C(=O)NCc1ccccc1Cl)S(=O)(=O)c1ccccc1	0	-10.1	0	0	0
COc1ccc(OC)c(/C=C/c2ccc3cccc(O)c3n2)c1	0	0	-	-	-
C=CCn1c(CSCc2ccc(C)cc2)nnc1SCC(=O)NCc1ccccc1	0	-8.42	-22.0%	0	0	KCNQ2 patch conf=+
Cc1nn(-c2ccccc2)c2ncc(C(=O)c3cc(Cl)ccc3O)cc12	-	0	-	-	-
CCc1ccc(/C=C2/SC(=S)N(CCC(=O)Nc3cccnc3)C2=O)cc1	0	0	-	-	-
COc1ccccc1Nc1nc(N)nc(CSc2nc(C)cc(C)n2)n1	0	0	-	-	-
COc1ccc(OC)c(C(C)NC(=O)C23CC4CC(CC(C4)C2)C3)c1 (configuration not stated)	0	0	-	-	-
O=C(Nc1ccc(-n2cnnn2)cc1)C1CCC1	-	0	-	-	-
CN(C)/C=C(\C#N)C(=O)c1cccc(Oc2ccc(Br)cc2)c1	-	0	-	-	-
COc1cccc(CN(C)C(=O)c2sccc2-c2ccccc2)c1OC	-	0	-	-	-
O=C(CCS(=O)(=O)c1ccc2c(c1)NC(=O)CS2)NCCc1ccc(Cl)cc1	-	0	-	-	-
O=C(Nc1ccc(Br)c(C(F)(F)F)c1)c1ccccc1	0	-7.7	0	0	0
COc1ccc(OC)c(C(C(=O)NC2CCCCC2)N(C(=O)c2snc(C(N)=O)c2N)c2ccccc2OC)c1 (configuration not stated)	-	0	-	-	-
CCc1ccc(-c2nc(CN3CCC(C(=O)NCc4ccc(F)cc4)CC3)c(C)o2)cc1	-	0	-	-	-
CCOc1ccc(NC(=S)NC(=O)c2c(Cl)cnn2CC)c([N+](=O)[O-])c1	0	0	-	-	-
O=C(Nc1cccnc1)c1cc(-c2cccc(Br)c2)nc2ccccc12	0	-6.7	-28%	0	0	KCNQ2 patch conf=0
Cc1ccc(-c2cc(C(=O)Nc3cccnc3)c3ccccc3n2)s1	0	-7.91	-17.5%	0	0
COc1ccc(CNC(=O)C(c2cccs2)N(Cc2ccco2)C(=O)Cc2cccs2)cc1 (configuration not stated)	0	-14	-29%	0	0	KCNQ2 patch conf=+
CCOP(=O)(CN(CC)C(=O)c1ccccc1Br)OCC	-	0	-	-	-
CCOC(=O)C(CSCC(=O)c1ccc(Cl)cc1Cl)NC(=O)OC(C)(C)C (configuration not stated)	0	-7.7	-28%	0	0	KCNQ2 patch conf=+
Cc1ccc(NC(=O)CCc2ccc(C)o2)c(Br)c1	0	0	-	-	-
COc1ccc(/C(N)=N/OC(=O)c2ccc3c(c2)OCO3)cc1	0	0	-	-	-
CCOC(=O)CSc1nnc(CNc2ccc(Cl)cc2)n1-c1ccccc1	0	-8.9	0	0	0
Cn1ncc(C#N)c1/N=C/N1CCCC1	0	0	-	-	-
Cc1c(CCOC(=O)CC23CC4CC(CC(C)(C4)C2)C3)sc[n+]1CC(=O)c1ccccc1	0	-7.8	0	0	0
OCCNc1nc(Nc2ccccc2)nc2ccccc12	0	0	-	-	-
COc1ccc(C2CC(=O)c3c(O)cc(O)cc3O2)c(CC=C(C)C)c1OC (configuration not stated)	0	-12.6	-33.5%	0	0	KCNQ2 patch conf=+
COc1cc(OC)cc(C(=O)NNc2nc3cc4c(cc3s2)OCO4)c1	0	0	-	-	-
Cc1c(C(=O)Oc2cccc3ccccc23)cnn1-c1ccccc1	0	-9.3	0	0	0
CCOc1ccc2cc(S(=O)(=O)N3CCOCC3)ccc2c1	0	0	-	-	-
